Source: PubChem BioAssay AID624330 (Southern Research Specialized Biocontainment Screening …, 2012)
About 2,100 (0.62%) of roughly 340,000 compounds were called active.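 Rule for the calls: active = first-screen hits whose inhibition reached a set limit at any dose in the follow-up dose series; inconclusive = inhibition above the set first-screen limit but never retested; inactive = the rest.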 These entries were drawn from the full list. Results with a measured potency or affinity are listed apart.

These compounds were tested against Rac GTPase-activating protein 1 (Homo sapiens) (UniProt Q9H0H5) (assay: MgcRacGAP GTPase-activating activity inhibitors, confirmation, biochemical, ADP Hunter fluorescence, primary and confirmatory (AID 624330;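 note: fluorescence reports GDP produced by GAP-driven GTP hydrolysis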)). Settings: MgcRacGAP-stimulated Rac1 GTP hydrolysis, at 30 µM, active compounds read high, GST-tagged Rac1 F28L mutant substrate.
Sequence of Rac GTPase-activating protein 1 (Homo sapiens) (Q9H0H5 whole entry, looked up): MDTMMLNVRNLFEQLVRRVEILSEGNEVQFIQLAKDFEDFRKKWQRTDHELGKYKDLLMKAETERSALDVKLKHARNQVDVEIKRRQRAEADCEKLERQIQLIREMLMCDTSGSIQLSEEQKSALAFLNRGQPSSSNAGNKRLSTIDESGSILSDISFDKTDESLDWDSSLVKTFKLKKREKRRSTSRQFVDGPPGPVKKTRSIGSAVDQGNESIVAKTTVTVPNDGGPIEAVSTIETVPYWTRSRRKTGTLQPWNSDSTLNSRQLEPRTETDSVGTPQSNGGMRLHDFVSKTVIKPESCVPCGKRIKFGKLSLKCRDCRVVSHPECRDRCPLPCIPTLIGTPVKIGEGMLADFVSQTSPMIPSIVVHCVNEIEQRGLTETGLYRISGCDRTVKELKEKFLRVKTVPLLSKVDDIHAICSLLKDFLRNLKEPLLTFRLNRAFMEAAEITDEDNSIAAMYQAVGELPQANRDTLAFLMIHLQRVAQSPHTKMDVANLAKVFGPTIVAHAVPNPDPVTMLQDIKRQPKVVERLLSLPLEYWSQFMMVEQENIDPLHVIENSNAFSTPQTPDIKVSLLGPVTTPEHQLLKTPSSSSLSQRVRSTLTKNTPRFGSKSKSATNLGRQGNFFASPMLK

| Structure (SMILES) | inhibition |
| --- | --- |
| O=c1ccn([C@H]2C[C@H](O)[C@@H](CO)O2)c(=O)[nH]1 | 1.01% (inactive) |
| CN(CC(=O)NCC(=O)Nc1ccc(F)cc1)C1CCS(=O)(=O)C1 (centres undefined) | 3.81% (inactive) |
| COc1ccc2c(c1)C(c1ccccc1)=NNC(c1ccco1)=N2 | 2.48% (inactive) |
| Cc1ccc(N2C(S)=C(C#N)C(=O)NC2c2ccco2)cc1 (centres undefined) | 49.9% (inactive) |
| N#CC1=C(S)N(c2ccccc2)C(c2ccco2)NC1=O (centres undefined) | 1.78% (inactive) |
| COc1ccc(N2C(S)=C(C#N)C(=O)NC2c2ccco2)cc1 (centres undefined) | 38.5% (inactive) |
| COc1ccc(C2NC(=O)C(C#N)=C(S)N2c2ccccc2)cc1OC (centres undefined) | 42.4% (inactive) |
| N#CC1=C(S)N(c2ccccc2)C(c2ccc(-c3ccc(Cl)c(Cl)c3)o2)NC1=O (centres undefined) | 24.7% (inactive) |
| N#CC1=C(S)N(c2ccccc2)C(c2ccc(-c3cc(Cl)ccc3Cl)o2)NC1=O (centres undefined) | 19.7% (inactive) |
| O=C(COC(=O)c1cc(F)c(F)cc1Cl)NC1CCCCCC1 | -27.4% (inactive) |
| CCN(CC)S(=O)(=O)c1ccc(N2CCN(c3ccccc3O)CC2)nc1 | 5.53% (inactive) |
| Clc1ccc(NCc2nnc3n2CCCCC3)cc1 | 10.6% (inactive) |
| CC(=O)N1CCOc2ccc(S(=O)(=O)Nc3ncccc3C)cc21 | 4.93% (inactive) |
| Cc1ccc(NC(=O)Cc2nc(COC(=O)c3c(F)cccc3Cl)cs2)cc1 | 2.55% (inactive) |
| O=C1c2ccccc2/C(=C\c2ccc(Br)s2)N1c1ccccc1 | 1.75% (inactive) |
| COc1ccc(N2CCN(C(=O)c3cc(=O)[nH]c4ccccc34)CC2)cc1 | 18.3% (inactive) |
| OC(COC(c1ccc(F)cc1)c1ccc(F)cc1)CN1CCCC1 (centres undefined) | 31.4% (inactive) |
| OC(COC(c1ccc(F)cc1)c1ccc(F)cc1)CN1CCc2ccccc2C1 (centres undefined) | 20.1% (inactive) |
| COc1ccc(N2CCN(CC(O)COC(c3ccccc3)c3ccccc3)CC2)cc1 (centres undefined) | 8.7% (inactive) |
| COc1ccc(C(OCC(O)CN2CCC(O)CC2)c2ccc(OC)cc2)cc1 (centres undefined) | 6.25% (inactive) |
| CCOC(=O)Cc1csc(NC(=O)c2ccc(C)o2)n1 | 3.9% (inactive) |
| Cc1nc(SCc2ccc([N+](=O)[O-])cc2)nc2ccccc12 | 8.16% (inactive) |
| O=C1CSC(=S)N1c1ccccc1 | -7.87% (inactive) |
| O=C(COc1ccccc1)NN1C(=O)CSC1=S | 6.09% (inactive) |

| Structure (SMILES) | inhibition |
| --- | --- |
| O=C(Cn1cc([N+](=O)[O-])cn1)NCc1cc2ccccc2[nH]1 | 8.44% (inactive) |
| CCOc1cc(N2CCOCC2)c(OCC)cc1NC(=O)Cc1ccccc1 | 10.9% (inactive) |
| CCOc1cc(N2CCOCC2)c(OCC)cc1NC(=O)c1ccccc1 | 27.1% (inactive) |
| CCOc1cc(N2CCOCC2)c(OCC)cc1NC(=O)c1cc(C)cc(C)c1 | 10.8% (inactive) |
| CCOc1cc(N2CCOCC2)c(OCC)cc1NC(=O)c1ccc(C)cc1 | 19.8% (inactive) |
| CC(C)CN1CC(Br)C(=O)NC1=O (centres undefined) | 4.9% (inactive) |
| COc1ccc(CCNC(=S)Nc2ccccc2)cc1 | 12.5% (inactive) |
| COc1ccc(C)cc1NC(=O)C(=O)N/N=C(\C)CC(=O)Nc1cccnc1 | -2.35% (inactive) |
| N#CCC(=N)N1CCN(c2ccc(F)cc2)CC1 | 1.28% (inactive) |
| CN(C(=O)OC(C)(C)C)[C@H](Cc1ccccc1)C(=O)N[C@H]1CCCCNC1=O | 4.78% (inactive) |
| CCS(=O)(=O)c1ccc(O)c(NC(=O)/C=C/c2ccccc2)c1 | 5.42% (inactive) |
| Cc1cc(NC(=O)/C=C/c2ccccc2)c(C(C)C)cc1O | 12.2% (inactive) |
| CCC1(c2ccccc2)NC(=O)N(CC(=O)N(CC(=O)Nc2ccccc2C(F)(F)F)Cc2ccco2)C1=O (centres undefined) | 1.52% (inactive) |
| COc1ccc(C)cc1NC(=O)c1cc(S(=O)(=O)N2CCOCC2)cn1C | 10.3% (inactive) |
| CCOC(=O)C1CCN(C(=O)COC(=O)c2oc3ccccc3c2C)CC1 | 7.79% (inactive) |
| COc1ccc(/C=N/NC(=O)c2cccc(C(=O)N/N=C/c3ccc(OC)c(OC)c3)n2)cc1OC | 5.53% (inactive) |
| COc1ccc(/C=N/NC(=O)c2ccc(=O)[nH]n2)cc1OC | 8.66% (inactive) |
| COc1cc(/C=N/NC(=O)c2cccc(C(=O)N/N=C/c3ccc(O)c(OC)c3)n2)ccc1O | 9.56% (inactive) |
| CCOC(=O)N/N=C/c1ccc(OC)c(O)c1 | 18.6% (inactive) |
| CC(C)NC(=O)c1cc2n(n1)C(C(F)(F)F)CC(c1ccco1)N2 (centres undefined) | 5.2% (inactive) |
| C=CCn1c(SCC(=O)NCCOC)nnc1-c1cc2c(s1)CCC(CC)C2 (centres undefined) | 7.45% (inactive) |
| O=C1c2cc([N+](=O)[O-])ccc2-c2ncccc21 | -4.67% (inactive) |
| Cn1c(=O)[nH]c(=O)c2c1nc(Sc1ccccc1)n2CCc1ccccc1 | 0.88% (inactive) |
| CCC(C)(O)c1[nH]c2ccc(C(F)(F)F)cc2c1C (centres undefined) | 5.14% (inactive) |

| Structure (SMILES) | inhibition |
| --- | --- |
| O=C1c2ccccc2C(=O)c2c(Nc3ccc(CCO)cc3)ccc(O)c21 | 15.2% (inactive) |
| CNc1cccc2c1C(=O)c1ccccc1C2=O | 6.76% (inactive) |
| CN1C(=O)c2cccc(NCCCN3C(=O)c4ccccc4C3=O)c2C1=O | 10.7% (inactive) |
| CN1C(=O)c2cccc(NCCCCCCN3C(=O)c4ccccc4C3=O)c2C1=O | 5.81% (inactive) |
| OCCNCCO | -1.48% (inactive) |
| O=C1c2ccccc2C(=O)c2c(NCc3cccnc3)cccc21 | 1.26% (inactive) |
| CC(C)Oc1ccc(C(=O)NC2=NCCS2)cc1 | 6.37% (inactive) |
| Cc1cccc(NC(=O)CSc2nnnn2-c2cccnc2)c1 | 4.2% (inactive) |
| Cc1cc(C)c(NC(=O)CN(C)C(=O)CCN2C(=O)C3CCCCC3C2=O)c(C)c1 (centres undefined) | 11.4% (inactive) |
| Cn1c(SCC(=O)NCC2CCCO2)nnc1-c1cccc(NC(=O)c2ccccc2F)c1 (centres undefined) | 2.1% (inactive) |
| COCCCNC(=O)COc1ccc(S(=O)(=O)Nc2ccccc2)cc1 | 5.23% (inactive) |
| NC(=O)CC12CC3CC(C1)CC(CC(N)=O)(C3)C2 | -1.41% (inactive) |
| NCC12CC3CC(CC(O)(C3)C1)C2 | 9.89% (inactive) |
| COCC(C)NCc1cccc2ccccc12 (centres undefined) | 26.8% (inactive) |
| COCC(C)NCc1ccc(C)cc1C (centres undefined) | 16.8% (inactive) |
| CCOc1ccccc1N1CC(C(=O)Nc2cc(Cl)ccc2C)CC1=O (centres undefined) | -1.6% (inactive) |
| Cc1ccc(Cl)cc1N1CCN(C(=O)CN(C2CCCCC2)S(C)(=O)=O)CC1 | 1.2% (inactive) |
| O=C(Nc1ccccc1Cl)C1CCN(S(=O)(=O)c2cccc3nonc23)CC1 | -1.65% (inactive) |
| CCN(CC)c1ccc(CNc2ccc3c(c2)ncn3C(C)(C)C)cc1 | 6.25% (inactive) |
| CCOc1cc(/C=N/Nc2nncc(-c3ccccc3)n2)ccc1O | 13.6% (inactive) |
| CCOc1ccc(/C=N/Nc2nc(=O)[nH]nc2C)cc1OC | 7.43% (inactive) |
| CCOc1cc(/C=N\Nc2nc(-c3ccc(C)cc3)c(NC(C)=O)s2)ccc1O | 8.08% (inactive) |
| CCOc1cc(/C=N/Nc2cc(C)nc(-n3nc(C)cc3C)n2)ccc1O | 11.4% (inactive) |
| C[C@H](CO)N1C[C@H](C)[C@@H](CN(C)C(=O)Nc2ccc(C(F)(F)F)cc2)Oc2ccc(NS(=O)(=O)c3cccs3)cc2C1=O | 6.16% (inactive) |

| Structure (SMILES) | inhibition |
| --- | --- |
| CC(C)NC(=O)CCCc1cn(C)c2ccccc12 | 3.62% (inactive) |
| COCCNC(=O)c1onc(CSc2ccccc2)c1C(=O)O | 7.12% (inactive) |
| COC(=O)c1ccc(CNC(=O)COC(=O)/C=C/c2cc(OC)c(OC)c(OC)c2)cc1 | -11.7% (inactive) |
| COc1ccc(/C=C/C(=O)OCC(=O)NCc2ccccc2)cc1OC | -1.57% (inactive) |
| CCN(C(=O)COC(=O)/C=C/c1ccc(OC)c(OC)c1)c1c(N)n(Cc2ccccc2)c(=O)[nH]c1=O | 4.28% (inactive) |
| CC(C)CN(C(=O)COC(=O)/C=C/c1ccc(Cl)c(Cl)c1)c1c(N)n(Cc2ccccc2)c(=O)[nH]c1=O | 10.7% (inactive) |
| COC(=O)c1ccc(CNC(=O)COC(=O)/C=C/c2ccc(OC)c(OC)c2)cc1 | 1.48% (inactive) |
| COc1cc(/C=C/C(=O)OCC(=O)N(C)Cc2ccccc2)cc(OC)c1OC | 5.49% (inactive) |
| COc1cc(/C=C/C(=O)O)ccc1O | 22.1% (inactive) |
| COc1cc(/C=C/C(=O)OCC(=O)NCc2ccccc2OC)ccc1O | -4.08% (inactive) |
| CCOC(=O)C(Cc1c(F)cccc1Cl)c1ccnc2nc(N)nn12 (centres undefined) | 7.53% (inactive) |
| CCC(CC)CN1C(Nc2ccccc2)=NC[C@@H]1CC(C)C | 7.15% (inactive) |
| Cn1c(SCC(=O)NNC(=O)c2ccc(Br)cc2)nnc1-c1cccnc1 | 6.67% (inactive) |
| CC1CN(CC(=O)NN=C(c2ccccc2)c2ccccc2)CC(C)O1 (centres undefined) | 8.46% (inactive) |
| Cc1cccc2sc(NC(=O)CSc3nc4ccccc4o3)nc12 | 7.18% (inactive) |
| CC(Sc1ncnc2ccccc12)C(=O)Nc1ccc2c(c1)OCO2 (centres undefined) | 5.78% (inactive) |
| COc1ccc(OC(C)C(=O)N2CCN(c3ccccn3)CC2)cc1 (centres undefined) | -1.84% (inactive) |
| CC1CCCN(C(=O)COC(=O)CNS(=O)(=O)c2ccc3ccccc3c2)C1 (centres undefined) | 11.5% (inactive) |
| COc1cc(/C=C/C(=O)OCC(=O)NCCCc2ccccc2)cc(OC)c1OC | 2.15% (inactive) |
| COc1ccc(/C=C/C(=O)OCC(=O)NCCCc2ccccc2)cc1OC | 1.47% (inactive) |
| O=C(NCCc1c[nH]c2ccccc12)C(=O)NCC(c1ccco1)N1CCN(c2ccc(F)cc2)CC1 (centres undefined) | 5.54% (inactive) |
| C[C@@H]1CN([C@@H](C)CO)C(=O)c2cc(-c3ccccc3F)cnc2O[C@H]1CN(C)Cc1cccc(F)c1 | 5.55% (inactive) |
